An excerpt weighted towards active compounds, which were near 2.6% of everything screened.
Giardia kill: kills Giardia lamblia. Giardia lamblia trophozoite viability. activity change, % at 7.66 µM, hits read low. 340,000 compounds, 0.15% hits. AID 540267; in the data active = activity change below about -80%; inconclusive = between about -30% and that limit;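 note: parasites exposed to compound for two days anaerobically before the ATP read; % is set by controls: 0 for no effect and ±100 for the full control effect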
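Trophozoite viability was measured as ATP-dependent luminescence, read 15-30 min after reagent addition. Before that, parasites at 100 cells/well were exposed to compounds for 48 h, anaerobically, at 37 deg C.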
uPA generation: cell surface uPA generation inhibition; cell surface uPA generation assay, qHTS; Potency, µM (series often up to 38.3 µM), for the others: at the highest dose activity change, negative = inhibition, hits mostly inhibitors; 330,000 compounds, 0.31% hits; active = well fitted inhibition curve with a large enough effect; inconclusive = small, poorly fitted or top-dose-only effect; inactive = no such curve, though single readings can be large or run the other way; tested in mouse RAW 264.7 cells; note: potency is the fitted concentration of half-maximal effect; % is set by controls: 0 for no effect and ±100 for the full control effect; nearly all actives have a fitted effect of over 55% in size
HepG2 viability: kills HepG2 cells in TGF-b inhibitor counter-screen; Potency, µM (highest dose often 46.1 µM), for inactives: at the top dose activity change, negative = cytotoxicity, hits mostly cytotoxic; HepG2 CAGA-GFP viability, ATP luminescence, 18 h; 410,000 compounds, 0.76% hits; note: potency is the fitted concentration of half-maximal effect
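HepG2 CAGA-GFP cells (1000/well, DMEM with 1% FBS) received compound, then TGF-beta at 500 pg/mL final, and were incubated 18 hours at 37 degrees C. Viability was read by CellTiter-Glo luminescence. Media-only wells were set as complete cell-killing and DMSO as no toxicity.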
TGFb SMAD3 inh: blocks TGF-b signaling | HepG2 CAGA-GFP TGF-b/SMAD3 reporter, GFP fluorescence, 18 h; TGF-beta stimulated, 500 pg/mL final | Potency, µM (titrated, usually from 46.1 µM), for inactives: top-dose activity, negative = inhibition, usual class: inhibitors | 410,000 compounds, 1.2% hits | AID 588855; note: potency is the fitted concentration of half-maximal effect; % is set by controls: 0 for no effect and ±100 for the full control effect; nearly all actives have a fitted effect of over 65% in size
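HEPG2 CAGA-GFP cells (1000/well, DMEM with 1% FBS) were pre-incubated 2 h at 37 degrees C, given compound by pin tool, then stimulated with TGF-beta at 500 pg/mL final for 18 h before per-cell GFP fluorescence imaging.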
ATXN viability: reduces viability in counter-screen for ATXN expression inhibitors; 400,000 compounds, 0.49% hits; S2 cells (HEK-293 line with an ATXN2-luciferase reporter) viability, CellTiter-Fluor protease fluorescence, 24 h; Potency, µM (top dose mostly 56.7 µM), usual class: cytotoxic; note: potency is the fitted concentration of half-maximal effect; nearly all actives have a fitted effect of over 40% in size
ATXN2 expr inh: ATXN2 expression inhibition; HEK-293 ATXN2-luciferase reporter, luminescence, 24 h; Potency, µM (titrated, usually from 57 µM), for inactives: top-dose activity change, negative = inhibition, hits mostly inhibitors; 360,000 compounds, 0.72% hits; AID 1745845; note: potency is the fitted concentration of half-maximal effect; % is set by controls: 0 for no effect and ±100 for the full control effect; nearly all actives have a fitted effect of over 55% in size
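ATXN2-luciferase reporter cells (luciferase flanked by upstream and downstream ATXN2 gene portions) were treated 24 h at 37 °C with compounds at up to 57 uM. SteadyGlo luminescence gave expression; GF-AFC fluorescence gave viability.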
* hit, by the source's call; i = inactive; ? = inconclusive; . = no result given. Unless noted, calls come from the whole dose curve; as a rule, active = well fitted curve in the direction sought with a large enough effect; inconclusive = small, poorly fitted or top-dose-only effect, or another doubt; inactive = no such curve, though single readings can be large; an effect the other way counts as inactive or inconclusive.

SMILES	Giardia kill	uPA generation	HepG2 viability	TGFb SMAD3 inh	ATXN viability	ATXN2 expr inh
CC(NCc1cccc(OCc2ccccc2)c1)C(O)c1ccccc1 (stereo not given)	10.9	-13.3%	-90.9%	?	.	.
Cc1cc(C(=O)N2CCN(c3cccc(Cl)c3)CC2)n(-c2ccccc2)n1	.	.	.	.	.	-14.5%
CS(=O)(=O)c1ccc(S(=O)CC(=O)OCc2ccccc2)c([N+](=O)[O-])c1 (stereo not given)	7.8	-10.9%	7.08µM*	4.47µM*	.	?
Cc1ccc(C(C)C)c(OCC(O)CN(C)Cc2ccccc2)c1 (stereo not given)	-20.5	0.8%	-154.1%	15.8µM*	?	-35.7%
O=C(Nc1ncc([N+](=O)[O-])s1)c1ccccc1Br	-92.6*	?	-30.6%	?	?	.
Cc1cnc(-n2ncc(C(=O)N(C)C3CCOC3)c2-c2cccs2)nc1-c1ccc(F)cc1 (stereo not given)	.	.	.	.	i	.
O=c1c2ccccc2sc2c(CO)ccc(NCCN3CCCCC3)c12	12.0	-12.4%	-9.9%	?	?	18.9µM*
COc1ccc(-c2sc3ccccc3c2-c2ccc(OCCN3CCCCC3)cc2)cc1	?	-7.3%	-11.1%	31.6%	i	-7.9%
Cc1ccc(-n2cc(S(=O)(=O)c3ccc(C)cc3)[nH]c2=O)cc1	1.9	3.3%	3.16µM*	?	i	-11.2%
CC1C(=O)C(C)C(c2cc(Br)ccc2O)NC1c1cc(Br)ccc1O (stereo not given)	-8.5	1.3%	-96.5%	15.8µM*	?	?
COc1ccc(C=C(C(=O)c2ccccc2)C(=O)c2ccccc2)cc1	.	.	11.2µM*	?	i	75.1%
Cc1ccc(OCCNC(=O)CNC(=O)Cc2cccc3ccccc23)cc1	-13.1	.	-11.5%	6.0%	.	.
COc1cccc(/C=N/Nc2nnc(C)n2N)c1O	2.7	-4.8%	-154.2%	7.94µM*	i	-0.5%
CCOC(=O)c1c(-c2ccc(OC)cc2)csc1NC(=O)CCN1CCOCC1	23.6	5.3%	-10.9%	-3.1%	i	-22.8%
CCNC(=O)c1sc(=S)n(-c2ccc(C)cc2)c1N	-5.1	.	-12.2%	-1.4%	i	3.2%
O=C(COC(=O)c1ccc([N+](=O)[O-])o1)Nc1cccc(S(=O)(=O)N2CCCCC2)c1	-6.1	-0.4%	-18.2%	-8.1%	i	-25.9%
O=c1cc(-c2ccccc2Cl)oc2c([N+](=O)[O-])c(O)cc(O)c12	-11.5	-1.4%	-5.9%	12.6µM*	i	?
Oc1cc(-c2nc3ccccc3s2)cc2c1OCCN(Cc1cccn1-c1nccs1)C2	.	.	.	.	i	.
O=[N+]([O-])c1ccccc1-c1ccc(/C=N/n2cnnc2)o1	5.4	-6.8%	-3.4%	-17.8%	i	2.6%
COc1ccc(CNCc2cn(-c3cccc(F)c3)nc2-c2ccc(C)o2)cc1	15.6	7.9%	-101.8%	12.6µM*	?	.
CC1CCCC(C)N1CCCNC(=O)c1cc2c(s1)-c1ccccc1OC2 (stereo not given)	-7.6	?	14.1µM*	?	i	?
CC1Cc2ccccc2N1C(=O)CNCCCN(C)C (stereo not given)	-6.9	4.8%	27.2%	10.1%	i	-5.4%
O=[N+]([O-])c1ccc(/C=N/Nc2ccc3ccccc3c2)o1	?	?	2.8%	-23.6%	?	-6.0%
COCc1c(C(=O)N2CCN(C(C)C)CC2)cnn1-c1nccc(-c2cc(C)sc2C)n1	.	.	.	.	i	.
Cc1cccc(N2CCN(C(=O)c3cnn(-c4cccc(Cl)c4C)c3C3CCNCC3)CC2)c1C	.	.	-94.2%	17.8µM*	.	.
COCC(=O)Nc1cc(C(=O)NC2CCc3ccccc32)c2c(c1)nc(-c1ccncc1)n2C (stereo not given)	.	.	.	.	i	.
CCOC(=O)C1(Cc2cccc(OC)c2)CCN(Cc2cccn2-c2ccccn2)CC1	-13.3	2.6%	2.0%	3.16µM*	i	-0.2%
CCn1cc([N+](=O)[O-])c(C(=O)N2N=C(c3ccc(OC)cc3OC)CC2c2ccccc2O)n1 (stereo not given)	-14.5	0.7%	-24.9%	?	i	-4.8%

From PubChem BioAssay
